Legend:
Experiment in all cases: PBM binding z-score (relative to random genomic background probes); higher = stronger binding; sequences stand for … in GC…GCGATTGACAGCGTAGAATGAAGG
[1] = tested on: PPARg:RXRa DBDmut IVT, anti-RXR (DBD mutation: RXRa K156A/R161A, NR concentration 270 nM, RXRa partner concentration 90 nM)
Summary of the method: (§1)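 The probes on custom Agilent 4×180K protein-binding microarrays were double-stranded, with 34-nt variable regions bearing direct-repeat seeds, single-nucleotide variants, half-site ablations and random human genomic background sequences. Incubation lasted 1 h with ligand-free nuclear receptor dimers in PBS pH 7.4, 2% milk, 0.02% Triton X-100, 1 mM DTT, 0.2 mg/mL BSA and 0.4 mg/ml salmon testes DNA. Antibodies against each partner (one per run) detected bound dimers, and fluorescence scans were regression-normalized. Binding z-scores take the random background probes as reference.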

[2] = tested on: PPARg:RXRa IVT, anti-PPARg (NR concentration 270 nM, RXRa partner concentration 90 nM)
Summary of the method: as §1

[3] = tested on: PPARg DBDmut:RXRa IVT, anti-PPARg (DBD mutation: PPARg1 K132A/R137A, NR concentration 270 nM, RXRa partner concentration 90 nM)
Summary of the method: as §1

[4] = tested on: PPARg DBDmut IVT, anti-PPARg (DBD mutation: PPARg1 K132A/R137A, NR concentration 270 nM)
Summary of the method: as §1

[5] = tested on: PPARg homodimer (NR concentration 180 nM)
Summary of the method: as §1

[6] = tested on: PXR:RXRa (NR concentration 270 nM, RXRa partner concentration 90 nM)
Summary of the method: as §1

[7] = tested on: PXR homodimer (NR concentration 270 nM)
Summary of the method: as §1

[8] = tested on: RARa:RXR (NR concentration 270 nM, RXRa partner concentration 90 nM)
Summary of the method: as §1

[9] = tested on: RARa homodimer (NR concentration 270 nM)
Summary of the method: as §1

[10] = tested on: RARb:RXRa (NR concentration 270 nM, RXRa partner concentration 90 nM)
Summary of the method: as §1

[11] = tested on: RARb homodimer (NR concentration 270 nM)
Summary of the method: as §1

[12] = tested on: RARg:RXRa (NR concentration 270 nM, RXRa partner concentration 90 nM)
Summary of the method: as §1

[13] = tested on: RARg homodimer (NR concentration 270 nM)
Summary of the method: as §1

[14] = tested on: RXRa DBDmut IVT, anti-RXR (DBD mutation: RXRa K156A/R161A, NR concentration 90 nM)
Summary of the method: as §1

[15] = tested on: RXRa homodimer (NR concentration 180 nM)
Summary of the method: as §1

[16] = tested on: THRa:RXRa (NR concentration 90 nM, RXRa partner concentration 90 nM)
Summary of the method: as §1

[17] = tested on: THRa homodimer (NR concentration 90 nM)
Summary of the method: as §1

[18] = tested on: VDR homodimer (NR concentration 270 nM)
Summary of the method: as §1

Row | Sequence | PBM binding z-score [1] | PBM binding z-score [2] | PBM binding z-score [3] | PBM binding z-score [4] | PBM binding z-score [5] | PBM binding z-score [6] | PBM binding z-score [7] | PBM binding z-score [8] | PBM binding z-score [9] | PBM binding z-score [10] | PBM binding z-score [11] | PBM binding z-score [12] | PBM binding z-score [13] | PBM binding z-score [14] | PBM binding z-score [15] | PBM binding z-score [16] | PBM binding z-score [17] | PBM binding z-score [18]
1 | CCTACTGGGCCGAGGTCATTGATCAGTCAAAGCA | 1.55 | 2.71 | -0.758 | -1.27 | 2.05 | 4.62 | 2.49 | 4.33 | -0.11 | 3.19 | 3.3 | 4.27 | 3.11 | 1.96 | 4.68 | 3.52 | 2.67 | 4.32
2 | TCTAGTTGGTCAAAGGCCACACACTCGAAATGCG | 2.18 | 3.17 | 0.393 | 0.329 | 1.01 | 0.772 | 0.0843 | 1.28 | 0.063 | 1.95 | 1.9 | 1.77 | 1.42 | 0.875 | 1.71 | 0.626 | 0.029 | -0.00157
3 | CCTACTGGGCCACTCAGAGGTCATTGATCATATG | 5.13 | 5.18 | -0.186 | -0.561 | 1.94 | 5.1 | 1.83 | 4.46 | 0.374 | 3.28 | 4.26 | 4.46 | 3.39 | 0.734 | 4.43 | 3.41 | 1.71 | 2.75
4 | TCTAGTTGGTCACGGGGGTCACACACGACGGGTA | 3.49 | 5.43 | 6.78 | 6.87 | 4.67 | 5.72 | 2.32 | 6.59 | 2 | 4.07 | 4.5 | 6.36 | 5.7 | 2.07 | 6.5 | 4.03 | 3.01 | 4.15
5 | ATCTCTAGGTGAAAGTTCAGTGAATCCCGAGGAT | 5.35 | 6.32 | 1.5 | 0.994 | 1.52 | 2.87 | 1.57 | 2.87 | 0.586 | 3 | 2.67 | 2.88 | 2.27 | 0.779 | 2.74 | 2.19 | 0.227 | 1.33
6 | CCCGCTAGGTCATGGTCAGCTAATCTACAGTATG | 3.87 | 3.52 | -0.299 | -0.741 | 1.77 | 1.49 | -0.038 | 2.33 | 0.196 | 3.83 | 3.38 | 4 | 4.55 | 1.57 | 3.06 | 3.21 | 1.91 | 0.379
7 | TCATATAGGTAATAAAGGTGAAAGTCGGCATCTA | 3.99 | 3.74 | 0.942 | 1.43 | 2.01 | 1.34 | 0.488 | 2.02 | 1.77 | 1.6 | 1.76 | 1.51 | 0.992 | 1.83 | 2.06 | 1.59 | 0.669 | 0.491
8 | CATACACGGTCAGCTAGGCCAGAGTAGGGACGGC | -0.275 | 0.556 | 0.102 | 0.44 | 0.0796 | -0.388 | -0.264 | -0.295 | 0.385 | 2.49 | 1.5 | 1.24 | 2.04 | -0.438 | 0.355 | 0.226 | -0.129 | -0.286
9 | CCTGCTAGTTCATGGTCAGCTAATCTACAGTATG | 0.644 | -0.0239 | -0.434 | -0.632 | -0.0541 | 0.563 | 0.0644 | 0.225 | -0.814 | 1.55 | 0.96 | 0.833 | 1.06 | 2.43 | 0.309 | 0.298 | -0.142 | 1.09
10 | AGCTCTAGGTAAAAGTTCAGTGAATCCCGAGGAT | 2.59 | 2.87 | -0.0694 | 0.333 | 0.844 | 1.73 | 1.44 | 1.55 | 0.488 | 2.4 | 2.44 | 1.57 | 1.62 | 0.637 | 1.46 | 1.14 | 0.029 | 1.69
11 | ACTCGGGGGACAAAGGTCAGAGCTACGCCAGTGA | 2.49 | 5.75 | 7.4 | 7.53 | 5.43 | 5.36 | 1.26 | 6.35 | 2.37 | 4.91 | 4.56 | 7.2 | 6.12 | 2.06 | 6.34 | 3.82 | 1.07 | 1.81
12 | ATATGTAGGTTCCATCCGGGTCATTCAGGCTATG | 4.13 | 4.29 | 1.99 | 1.93 | 2.32 | 3.14 | 2.22 | 2.86 | 0.215 | 1.43 | 2.11 | 1.65 | 1.19 | 0.91 | 2.18 | 3.44 | 2.32 | 2.91
13 | ATCGAAAGGTGGACGAGGTGAGTATACACCGTTT | -0.328 | 0.716 | 0.496 | 0.266 | 0.223 | 0.219 | 0.0997 | 0.702 | 0.444 | 0.89 | 0.375 | 0.545 | 0.833 | -0.461 | 0.799 | 1.77 | 0.434 | -0.347
14 | CCTGCTAGTTCAATGGTCAGCTAAAGCAGCTCGC | 0.00571 | -0.344 | -0.548 | -1.19 | 0.058 | 0.465 | -0.0496 | 0.242 | -0.645 | 1.49 | 1.18 | 0.412 | 0.679 | 2.42 | 0.154 | 0.222 | -0.395 | 0.706
15 | TTACCAAGGTGAAGGTCGTGGATCCCTCTGTAGA | 2.23 | 3.55 | -0.363 | 0.188 | 0.731 | 1.53 | -0.1 | 2.38 | -0.307 | 2.4 | 2.22 | 1.86 | 1.49 | 0.01 | 2.63 | 2.79 | 1.11 | 0.222
16 | AGTAAAAGTTCACTAGGTAACGTAAGATTCAGCT | 2.43 | 4.33 | 0.938 | 1.34 | 2.48 | 3.04 | 2.08 | 2.39 | 1.61 | 4.39 | 3.39 | 4.08 | 4.93 | 4.22 | 3.39 | 1.8 | 0.341 | 3.76

From the supplement of paper PMC6555819
